Source: PubChem BioAssay
Active and inactive are the calls of the source.

What was measured:
[1] = test system: XIP peptide (Xip251-270) binding; test: XIP fragment 251-270 binding compounds – biochemical, small-molecule microarray, fluorescence 635/667 nm, 0.1 µg/mL protein, primary screen (AID 1182); settings: fluorescent protein binding, 635 nm, higher = more signal, called active from +8 up or from −8 down
[2] = test system: XIP peptide (Xip251-270); test: compounds binding XIP fragment 251-270 – biochemical, small-molecule microarray, fluorescence 635/667 nm, 0.5 µg/mL protein, primary screen (AID 1183); settings: fluorescence 635 nm, higher = more signal
[3] = blood-stage malaria parasite viability loss – strain 3D7, DAPI fluorescence, 100 nL, primary screen (AID 1184);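 note: parasites grown inside human red blood cells in medium with human serum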; settings: P. falciparum 3D7 growth, 3 d, higher = more signal
[4] = target: Homeobox protein Hox-A13 (Mus musculus) (UniProt Q62424); test: disruptors of Hoxa13 oligonucleotide interaction – biochemical, fluorescence polarization, labeled oligonucleotide, primary screen (AID 1185); settings: Hoxa13:DNA binding, 15 min, higher = more signal, called active from +8 up or from −8 down
Sequence of Homeobox protein Hox-A13 (Mus musculus) (Q62424 whole entry, looked up): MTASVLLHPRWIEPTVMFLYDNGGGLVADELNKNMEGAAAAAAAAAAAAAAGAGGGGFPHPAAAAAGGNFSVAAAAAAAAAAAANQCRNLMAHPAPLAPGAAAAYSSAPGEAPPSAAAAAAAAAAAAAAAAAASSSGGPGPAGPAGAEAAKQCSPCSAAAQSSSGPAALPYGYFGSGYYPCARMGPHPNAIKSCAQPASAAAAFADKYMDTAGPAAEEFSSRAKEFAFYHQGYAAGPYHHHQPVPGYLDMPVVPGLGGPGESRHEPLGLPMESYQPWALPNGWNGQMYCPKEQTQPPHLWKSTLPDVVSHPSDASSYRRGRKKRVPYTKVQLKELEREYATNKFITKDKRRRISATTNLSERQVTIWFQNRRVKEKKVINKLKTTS

Structure (SMILES)	composite z-score [1]	composite z-score [2]	z-score [3]	z-score [4]
O=C(NN=C1C[C@@H](O)[C@@H](O)[C@@H]2[C@@H]3C(=O)N(c4ccc(F)cc4F)C(=O)[C@@H]3CC[C@@H]12)OCc1ccccc1	-0.269 (inactive)	0.159	0.823	-1.72 (inactive)
CCCNC(=O)OC[C@H]1O[C@H](CCON=C[C@@H](OC)[C@H](C)C=CCC(=O)OC)C=C[C@@H]1Oc1ccc(OC)cc1	0.228 (inactive)	0.162	0.232	-5.88 (inactive)
CCCNC(=O)OC[C@H]1O[C@H](CCON=CC[C@@H]2C=C[C@H](OC(C)=O)[C@@H](COC(C)=O)O2)C=C[C@@H]1Oc1ccc(OC)cc1	0.27 (inactive)	0.512	-0.133	-6.56 (inactive)
COCCNC(=O)OCC1CCCC2(CC(OC(=O)NCCc3ccc(F)cc3)CC(CCC(=O)N[C@@H](C)C(=O)OC)O2)O1 (some centres undefined)	0.417 (inactive)	0.579	-1.82	-3.44 (inactive)
CCOC(=O)NN=C1C[C@@H](O)[C@@H](O)[C@@H]2[C@@H]3C(=O)N(CC)C(=O)[C@@H]3CC[C@@H]12	-0.359 (inactive)	0.482	0.518	0.443 (inactive)
CO[C@@H]1COC(=O)CC=C[C@@H](C)COC(=O)[C@H](COCc2ccccc2)NC(=O)CC=C[C@H]1C	0.0912 (inactive)	-0.453	-1.02	-0.119 (inactive)
CC1(C)OCC(C(O)C2=CCCCC2=O)CO1 (centres undefined)	0.563 (inactive)	0.446	-0.831	-2.61 (inactive)
CO[C@H]1COC(=O)[C@@H]2CCCN2C(=O)[C@@H](C)COC(=O)CC=C[C@@H]1C	-0.0014 (inactive)	0.371	1.2	-0.54 (inactive)
COC(=O)[C@@H]1CC[C@H](C)[C@@H](c2ccc(C)cc2)N1C(=O)c1ccc(C=NOC[C@@H](O)COCc2ccco2)cc1	-0.484 (inactive)	-1.03	-2.31	-6.19 (inactive)
COC(=O)CC=C[C@H](C)[C@H](CO)NS(=O)(=O)c1ccc(C)cc1	-0.291 (inactive)	0.507	0.225	-1.56 (inactive)
COc1ccc(-c2nc3c(c4c2C[C@H](C)OC4)CN(CCC(C)C)CC3)cc1	0.731 (inactive)	0.653	0.888	-5.51 (inactive)
CCOC(=O)CCN1C(=O)[C@H]2[C@H]3[C@H](O)[C@H](O)CC(=O)[C@H]3CC[C@H]2C1=O	-0.245 (inactive)	0.23	-1.18	0.804 (inactive)
CO[C@H]([C@@H](C)[C@H](OC)c1ccccc1)[C@H](C)[C@@H](OC)[C@H](C)C(C)=O	0.111 (inactive)	-0.694	0.117	-1.36 (inactive)
COc1ccc(O[C@H]2C=C[C@@H](c3ccccc3)O[C@@H]2COC(=O)CCC(C)=NO[C@@H](C)c2cc(-c3c(C)cc(C)cc3C)no2)cc1	-0.491 (inactive)	-0.782	-0.739	-0.508 (inactive)
O=C1[C@H]2[C@H]3[C@H](O)[C@H](O)CC(=NO[C@@H]4O[C@H](CO)[C@@H](O)[C@H](O)[C@H]4O)[C@@H]3CC[C@H]2C(=O)N1Cc1ccc2c(c1)OCO2	0.297 (inactive)	0.567	-1.06	-2.63 (inactive)
O=C1CCCC=C1C(O)CCOCc1ccccc1 (centres undefined)	-0.294 (inactive)	0.0941	-0.929	-0.861 (inactive)
C[C@H](c1ccccc1)N1C(=O)[C@H]2[C@H]3[C@H](O)[C@H](O)CC(=O)[C@@H]3CC[C@H]2C1=O	0.0518 (inactive)	0.771	0.0307	-1.84 (inactive)
CCOC(=O)CCN1C(=O)[C@H]2[C@H]3[C@H](O)[C@H](O)CC(=NNC(=O)OCc4ccc(OC)cc4)[C@@H]3CC[C@H]2C1=O	0.59 (inactive)	0.05	-0.688	0.614 (inactive)
CC(C)CN1CCc2nc(-c3ccccc3)c3c(c2CC1)CO[C@@H](C)C3	0.277 (inactive)	-0.399	-0.235	-0.219 (inactive)
COc1cccc([C@H]2Oc3ccc(OC)cc3C(=NO[C@H](C)c3cn([C@@H]4COC[C@H]4O)nn3)[C@@H]2O)c1	0.0524 (inactive)	-0.561	-0.866	-2.61 (inactive)
COC(=O)[C@H](C)NC(=O)CCC1CC(OC(=O)NCCc2ccc(F)cc2)CC2(CCCC(COC(=O)NCCc3ccc(Cl)cc3)O2)O1 (some centres undefined)	0.503 (inactive)	0.729	-1.5	-2.44 (inactive)
